The text below walks through data of PubChem BioAssay AID504583 (Broad Institute, 2011).

Each structure is given as a SMILES string. Potency and affinity values are given separately. Inconclusive results are not listed. Where a call stands in place of a potency, no number is given. Calls of active or inactive are those of the source.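 Rule for the calls: active = lowers substrate conversion with a fitted half-maximal potency at most ten times the top dose, in every run; inconclusive = runs disagree, or flat weak or poorly fitted curves; inactive = every run inactive, flat, weak or opposite direction.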

This experiment has as its target cAMP-dependent protein kinase catalytic subunit alpha (Homo sapiens) (UniProt P17612). The experiment in a line: inhibition of human PKA kinase activity – biochemical, Caliper mobility shift, dry powder samples, dose response (AID 504583). The following applies: recombinant PKA, Caliper peptide phosphorylation % conversion; series mostly up to 10 µM.
In the case of `COc1cc(N2CCC(O)CC2)ccc1Nc1ncc2c(n1)N1CCc3cccc(c31)C(=O)N2C`, the result was inactive. In the case of `CC(Oc1ccc2c(c1)c1ccnc3c4ccccc4c(=O)n2c13)C(=O)NCCN1CCOCC1` (centres undefined), the outcome was inactive. For the molecule `COc1cc(N2CCN(C)CC2)ccc1Nc1ncc2c(n1)N(C)c1ccccc1C(=O)N2C`, the result was inactive. The same measure for `COc1cc(/C=N/n2c(-c3ccccc3)n[nH]c2=S)ccc1O`: “inactive”; for `Cc1ncc(/C=C2\C(=O)Nc3ccccc32)[nH]1`: “inactive”.

Regarding `O=C1NC(=NCc2ccccc2)S/C1=C/c1ccc(O)cc1`, the result was inactive. Regarding `COc1cc(N2CCN(C)CC2)ccc1Nc1ncc2c(n1)N(C1CCCC1)C(C)CC(=O)N2C` (centres undefined), the result was inactive. For the molecule `COc1cc(/C=C2\SC(N)=NC2=O)ccc1O`, the result was inactive. On to `CN1CCN(c2ccc(Nc3ncc4c(n3)N(C)c3ccccc3C(=O)N4C)cc2)CC1`, for which the result was inactive. Consider `O=C(Nc1ccccc1-c1nc2ccccc2[nH]c1=O)c1cccs1`, for which the outcome was inactive.

Turning to `CC(=O)N(C)c1ccc(N=Cc2c(O)ccc3ccccc23)cc1`, the outcome was inactive.

Consider `COc1cc(N2CCC(N3CCN(C)CC3)CC2)ccc1Nc1ncc2c(n1)N(C1CCCC1)C(C)CC(=O)N2C` (centres undefined), for which the result was inactive. As for `O=C1NCCCc2c1oc1ccc(O)cc21`, the result was inactive.

On to `Oc1ccc(Nc2nc(-c3ccccc3O)nc3ccccc23)cc1`, for which the result was inactive. In the case of `O=C(Nc1ccccc1-c1ccccc1)c1ccc(Br)o1`, the result was inactive. Take `COc1cc(N2CCC(N3CCN(C)CC3)CC2)ccc1Nc1ncc2c(n1)N1CCC[C@H]1CC(=O)N2C`: the outcome was inactive.

On to `CCCn1c(NC(=O)c2cccc(S(=O)(=O)N3CCCC3)c2)nc2ccccc21`, for which the result was inactive. Consider `COc1cc(C(=O)NC2CCN(C)CC2)ccc1Nc1ncc2c(n1)N(C1CCC(O)CC1)CCC(=O)N2C` (centres undefined), for which the result was inactive. Turning to `COc1cc(N2CCN(C)CC2)ccc1Nc1ncc2c(n1)N(C)c1sccc1C(=O)N2C`, the result was inactive. `COc1cc(/C=C2\SC(=Nc3ccccc3OC)NC2=O)ccc1O`: the outcome was inactive. Turning to `CCOc1ccccc1C(=O)Nc1cc(Cl)ccc1O`, the result was inactive. `CC(C)n1cnc2c(Nc3cccc(Cl)c3)nc(NCCO)nc21`: the outcome was inactive.

Consider `COc1cc(C(=O)N2CCC(N3CCN(C)CC3)CC2)ccc1Nc1ncc2c(n1)N(C)c1ccccc1C(=O)N2C`, for which the result was inactive.

Take `COc1cc(N2CCN(C)CC2)ccc1Nc1ncc2c(n1)N1CCC[C@H]1CC(=O)N2C`: the outcome was inactive.
